Results reported in PubChem BioAssay (EPA / NIEHS).
Values joined by “and” are separate entries in the source; they are usually repeats but may differ in a detail not shown here. Equal values may be shown once. A structure can be active in one record and inactive in another. Active and inactive are the calls of the source. The calls were made as follows: active = hit-call score of the fitted dose curve at least 0.9, where 1 is the maximum; inactive = score below 0.9.

Columns and labels:
Conditions in all cases: primary human HUVEC with PBMC; actives raise or lower the signal
[1] = read-out: Monocyte Chemoattractant Protein-1 (MCP1), CCL2 (gene 6347); assay: BSK_LPS_MCP1: BioMAP Diversity Plus: LPS Assay for Monocyte Chemoattractant Protein-1 (MCP1) Biomarker Activity (AID 2283081);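 as to AC50: secreted MCP-1 protein quantified by ELISA in culture supernatant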
Method in brief: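 Human umbilical vein endothelial cells co-cultured with PBMC, LPS-stimulated; secreted MCP-1 measured by ELISA 24 h after compound addition. Bidirectional curve fitting against DMSO baseline; SRB total-protein staining in parallel cultures for cytotoxicity.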

[2] = BSK_LPS_PGE2: BioMAP Diversity Plus: LPS Assay for Prostaglandin E2 (PGE2) Biomarker Activity (AID 2283082);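 as to AC50: secreted prostaglandin E2 measured by ELISA in LPS-stimulated co-culture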
Method in brief: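 Endpoint derived from bidirectional curve fitting versus DMSO of ELISA-measured PGE2 in LPS-stimulated human primary vascular co-culture (HUVEC with PBMC) harvested at 24 h.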

[3] = read-out: Macrophage colony-stimulating factor (MCSF), CSF1 (gene 1435); assay: BSK_LPS_MCSF: BioMAP Diversity Plus: LPS Assay for Macrophage colony-stimulating factor (MCSF) Biomarker Activity (AID 2283083)
Method in brief: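 HUVEC–PBMC co-culture, M-CSF measured by ELISA 24 h after chemical dosing. Fitted in both directions relative to DMSO as negative control; overt cytotoxicity assessed by SRB total-protein staining in parallel cultures.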

[4] = read-out: Tissue Factor, F3 (gene 2152); assay: BSK_LPS_TissueFactor: BioMAP Diversity Plus: LPS Assay for Tissue Factor Biomarker Activity (AID 2283084)
Method in brief: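 Human umbilical vein endothelial cells co-cultured with PBMC were dosed with compound. Cell-surface CD142 was measured by ELISA 24 h later. Activity was fitted bidirectionally against DMSO, with SRB total-protein staining in parallel cultures for cytotoxicity.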

[5] = read-out: Tumor necrosis factor (Homo sapiens) (UniProt P01375); assay: BSK_LPS_TNFa: BioMAP Diversity Plus: LPS Assay for Tumour Necrosis Factor alpha (TNFa) Biomarker Activity (AID 2283085)
Method in brief: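 Primary human vascular co-culture of HUVEC and PBMC; TNFa ELISA 24 h after treatment, analysed as increase or decrease relative to DMSO control.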

[6] = read-out: Vascular cell adhesion molecule 1 (VCAM1), VCAM1 (gene 7412); assay: BSK_LPS_VCAM1: BioMAP Diversity Plus: LPS Assay for Vascular cell adhesion molecule 1 (VCAM1) Biomarker Activity (AID 2283086)
Method in brief: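 Primary human vascular co-culture (umbilical vein endothelium plus PBMC) stimulated with LPS received chemical; 24 h later VCAM-1 was read by ELISA. Overt cytotoxicity was assessed by sulforhodamine B staining of parallel cultures at the same time point.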

CD69, CD69 (gene 969) = assay: BSK_SAg_CD69: BioMAP Diversity Plus: SAg Assay for CD69 Biomarker Activity (AID 2283089);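 as to AC50: cell surface CD69 protein quantified by ELISA with fluorescence detection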
Method in brief: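 Primary human vascular co-culture (umbilical vein endothelium with peripheral blood mononuclear cells) exposed to test chemical for 24 h. CD69 levels quantified by fluorescence ELISA; DMSO served as negative control for bidirectional fitting.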

[7] = read-out: Monocyte Chemoattractant Protein-1 (MCP1), CCL2 (gene 6347); assay: BSK_SAg_MCP1: BioMAP Diversity Plus: SAg Assay for Monocyte Chemoattractant Protein-1 (MCP1) Biomarker Activity (AID 2283090)
Method in brief: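 MCP-1 levels in the endothelial–PBMC SAg co-culture were quantified by ELISA at 24 h post-dosing; both increases and decreases versus DMSO scored. Cytotoxicity monitored by SRB total protein in parallel cultures.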

CD38, CD38 (gene 952) = assay: BSK_SAg_CD38: BioMAP Diversity Plus: SAg Assay for CD38 Biomarker Activity (AID 2283087)
Method in brief: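 Fluorescence ELISA of cell-surface CD38 served as the read-out, with either increase or decrease fitted against DMSO controls. Cells were a human umbilical vein endothelium plus PBMC co-culture under SEB/TSST-1 stimulation, measured 24 h after dosing.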

CD40, CD40 (gene 958) = assay: BSK_SAg_CD40: BioMAP Diversity Plus: SAg Assay for CD40 Biomarker Activity (AID 2283088)
Method in brief: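 HUVEC plus PBMC co-culture, superantigen-activated, with CD40 read by ELISA 24 h after dosing. Curves fitted in both directions against DMSO. Overt cytotoxicity checked by parallel SRB total-protein staining.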

Measured: AC50

Tumor necrosis factor (Homo sapiens), sequence (P01375 whole entry, looked up): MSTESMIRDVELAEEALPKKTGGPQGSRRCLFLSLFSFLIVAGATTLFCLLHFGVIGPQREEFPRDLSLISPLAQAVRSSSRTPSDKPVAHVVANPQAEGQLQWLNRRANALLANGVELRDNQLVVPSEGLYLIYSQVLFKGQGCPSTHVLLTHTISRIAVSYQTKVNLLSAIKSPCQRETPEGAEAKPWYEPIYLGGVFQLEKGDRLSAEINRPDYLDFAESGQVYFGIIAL

CN(Cc1cnc2nc(N)nc(N)c2n1)c1ccc(C(=O)N[C@@H](CCC(=O)O)C(=O)O)cc1
active: [1] 100 nM
inactive: [1] | [2] | [3] | [4] | [5] | [6] | CD69, CD69 (gene 969) | [7]

CCCCCCCCCCCCCCC
not listed: CD40, CD40 (gene 958)
inactive: all other assays above

O=P(O)(O)CCC(F)(F)C(F)(F)C(F)(F)C(F)(F)C(F)(F)C(F)(F)C(F)(F)C(F)(F)F
inactive: [1] | [2] | [4] | [5] | [6] | CD69, CD69 (gene 969) | [7]
active: [2] 30 µM | [3] 27.7 µM and 30 µM

CCCCCc1ccc(O)cc1
active: [1] 31400 nM | [2] 1.39 µM | [3] 27.2 µM | [4] 29 µM | [5] 31.4 µM | [6] 32.4 µM | CD40, CD40 (gene 958) 29.6 µM | CD69, CD69 (gene 969) 30.9 µM | [7] 27.5 µM

O=C(O)CCC(F)(F)C(F)(F)C(F)(F)C(F)(F)C(F)(F)C(F)(F)F
not listed: CD40, CD40 (gene 958)
inactive: all other assays above

CC1=NN(c2ccccc2)C(=O)C1
inactive: all assays above

CCOC(=O)CN[C@@H](C(=O)N1CC[C@H]1C(=O)NCc1ccc(/C(N)=N/O)cc1)C1CCCCC1
not listed: CD40, CD40 (gene 958)
inactive: all other assays above

O=C(CC(=O)C(F)(F)C(F)(F)C(F)(F)F)c1cccs1
active: [1] 30 µM and 40.4 µM | [3] 30 µM | [4] 10.4 µM | [5] 15.2 µM | [6] 45.7 µM and 46.4 µM | CD69, CD69 (gene 969) 17.6 µM and 30 µM | [7] 37.4 µM and 41.6 µM
inactive: [2] | [3] | [4] | [5]

Oc1cc2ccccc2cc1O
not listed: CD40, CD40 (gene 958)
inactive: all other assays above

O=C1NS(=O)(=O)c2ccccc21
inactive: all assays above

O=C(c1ccccc1)c1ccccc1
active: [2] 0.569 µM
inactive: all other assays above

CCCCC(CC)C(=O)OCCOCCOCCOCCOC(=O)C(CC)CCCC (stereo not drawn)
active: [3] 20 µM
not listed: CD38, CD38 (gene 952)
inactive: all other assays above

O=C(O)C(F)(F)OC(F)(F)C(F)(F)OC(F)(F)C(F)(F)OC(F)(F)C(F)(F)C(F)(F)C(F)(F)F
active: [1] 52.4 µM and 46.7 µM | [2] 37.8 µM and 25.8 µM | [3] 55.1 µM and 44.7 µM | [4] 54.8 µM and 30 µM | [5] 50 µM and 46.4 µM | [6] 45.6 µM and 48.4 µM | CD38, CD38 (gene 952) 45.5 µM and 47.5 µM | CD40, CD40 (gene 958) 43.7 µM and 45.3 µM | CD69, CD69 (gene 969) 42.8 µM and 32 µM | [7] 48.8 µM and 47.2 µM
